Source: PubChem BioAssay AID1626 (SRMLSC, 2009)
The campaign covered roughly 220,000 compounds. About 2,000 (0.91%) were called active. Roughly 2% stayed inconclusive and do not appear here. A selection follows. Entries with a potency or affinity are not part of this list. Unmarked numbers belong to inactive results. Rule as the data show it: inconclusive = inhibition above about 80% without an active follow-up result; inactive = below that; test concentration not stated here.

Assay: M. tuberculosis H37Rv growth inhibitors, H37Rv strain (AID 1626);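 also: bacteria incubated seven days before Alamar blue readout; 0% = bacteria only wells and 100% = bacteria with antibiotic wells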
Conditions: active compounds read high, concentration not given here
In the case of `CC(=O)Nc1ccccc1-c1ccc(C)o1`, the inhibition is reported as -8.39%.
Molecule `Cc1cnc(C(=O)Nc2ccccc2-c2ccc(C)o2)cn1` has an inhibition of -0.7%.
`CCC(=O)N(C)CCc1cc2c(c(OC)c1/C=N/NC(=O)[C@H]1C[C@@H]1c1ccccc1)OCO2` showed an inhibition of -2.15%.
`CN(C)c1ccc(NC(=S)NC(=O)/C=C/c2ccc(Cl)cc2)cc1` gave an inhibition of 5.85%.
Molecule `COc1cc(C(CCN2CCOCC2)c2c(OC)cc(OC)c3c(C)cc(=O)oc23)cc(OC)c1OC` (centres undefined) has an inhibition of -15.3%.
`COc1cc(C(CCN2CCCCC2)c2c(OC)cc(OC)c3c(C)cc(=O)oc23)cc(OC)c1OC` (centres undefined) showed an inhibition of -3.67%.
`COc1cc(C(CCN2CCCC2)c2c(OC)cc(OC)c3ccc(=O)oc23)cc(OC)c1OC` (centres undefined) showed an inhibition of -13%.
Work on `COc1cc(C(CCN2CCCC2)c2c(OC)cc(OC)c3c(C)cc(=O)oc23)cc(OC)c1OC` (centres undefined) yielded an inhibition of -6.56%.
For `Cn1nc(-c2ccc(OCC(N)=O)cc2)c2ccccc2c1=O`, the inhibition was 9.43%.
With `O=S(=O)(Nc1ccc(-c2cn3ccsc3n2)cc1)c1ccc2c(c1)OCCO2` the inhibition was -7.36%.
With `O=C(O)c1cccc(CSc2ncn[nH]2)c1` the inhibition was 3.99%.
Work on `CN(Cc1ncc[nH]1)Cc1cn(-c2ccccc2)nc1-c1ccc2c(c1)OCO2` yielded an inhibition of 6.67%.
`CCn1ccnc1CNCc1cn(-c2cc(C)ccc2C)nc1-c1ccccc1` showed an inhibition of 72%.
Work on `Cc1ccc(-n2cc(CN(C)Cc3nccn3C)c(-c3ccc(F)cc3)n2)cc1` yielded an inhibition of 60.4%.
`Cc1ccc(C)c(-n2cc(CNCCCn3cccn3)c(-c3ccccc3)n2)c1` gave an inhibition of -1.54%.
`CCn1ccnc1CN(C)Cc1cn(-c2ccccc2)nc1-c1ccc(OC)cc1F` showed an inhibition of 15%.
Molecule `Cc1ccc(-n2cc(CN3CCN(Cc4nccn4C)CC3)c(-c3cccc(C)c3)n2)cc1` has an inhibition of -0.87%.
Molecule `Cc1ccc(-n2cc(CN(C)CCc3cn[nH]c3)c(-c3cccc(C)c3)n2)cc1` has an inhibition of 6.61%.
Molecule `CN(Cc1cn(-c2ccccc2)nc1-c1ccc2c(c1)OCO2)Cc1nccn1C` has an inhibition of 2.66%.
With `CCS(=O)(=O)c1nc(S(=O)(=O)c2ccc(C)cc2)c(NCCCN(C)C)s1` the inhibition was -3.12%.
In the case of `Cc1cccc(C(=O)N(c2ccccn2)C(C)c2ccco2)c1` (centres undefined), the inhibition is reported as -1.89%.
For `CC(c1ccccc1F)n1cc(C(=O)NCc2ccncc2)nn1` (centres undefined), the inhibition was -6.06%.
Molecule `O=C(NNC(=O)c1cc2cc(OC(F)(F)F)ccc2[nH]1)c1cccc(C(F)(F)F)c1` has an inhibition of 0.47%.
Work on `CN(C)S(=O)(=O)c1ccc2c(c1)c(=O)c(C(=O)NCCCN1CCCCCC1)cn2C` yielded an inhibition of 0.45%.
In the case of `O=C(COC(=O)c1ccccc1O)Nc1cc([N+](=O)[O-])ccc1Cl`, the inhibition is reported as -5.14%.
Molecule `S=C(NC1CCCCC1)c1ccc2c(c1)OCO2` has an inhibition of 0.26%.
Work on `CCN1CC(CN(C)Cc2cn(-c3ccc(C)cc3)nc2-c2cccc(C)c2)CC1=O` (centres undefined) yielded an inhibition of 13.5%.
For `Cc1ccc(-n2cc(CNCCCn3cccn3)c(-c3cccc(C)c3)n2)cc1`, the inhibition was 69.4%.
Work on `CCCCOC(=O)c1ccc(N)cc1` yielded an inhibition of 78.1%.
Work on `CC(C)OC(=O)c1ccc(NC(=O)c2ccccc2)cc1` yielded an inhibition of 69.1%.
Work on `CCC(=O)Nc1cccc2c1C(=O)N(C)C2=O` yielded an inhibition of -8.82%.
For `COc1ccc(CCNC(=O)Cc2nn(C)c(=O)c3ccccc23)cc1OC`, the inhibition was 1%.
Molecule `Cc1nnc(NC(=O)CSc2nnc(Cc3cccn3C)n2-c2cccc(C(F)(F)F)c2)s1` has an inhibition of 4.46%.
Work on `CC(C)CN(C(=O)COC(=O)c1ccc(-c2ccccc2)cc1)C1CCS(=O)(=O)C1` (centres undefined) yielded an inhibition of 4.21%.
Work on `COc1ccc2cc(C(c3nnnn3CCc3ccccc3)N3CCC(O)CC3)c(=O)[nH]c2c1` (centres undefined) yielded an inhibition of 4.28%.
For `CCc1ccc2[nH]c(=O)c(C(c3nnnn3CCOC)N3CCN(c4ccccc4)CC3)cc2c1` (centres undefined), the inhibition was 2.21%.
`O=C(Cn1c(-c2cscn2)nc2ccccc21)Nc1ccc2ccccc2c1` gave an inhibition of 5.71%.
Work on `CC(=O)NCCn1c(SCC(=O)c2ccc(Cl)cc2)nc2ccccc2c1=O` yielded an inhibition of -2.5%.
Molecule `Cc1ccc(NC(=O)c2ccc([N+](=O)[O-])cc2Cl)nc1` has an inhibition of 1.78%.
For `Cc1c(C(=O)N2CCCCC2)sc(NC(=O)C2CC2)c1C#N`, the inhibition was -1.68%.
Molecule `Cc1c(C(=O)N2CCCCC2)sc(NC(=O)C(C)C)c1C#N` has an inhibition of -2.5%.
Work on `CCCC1=NN(C(=O)Cc2ccc(OC)c(OC)c2)C(O)(C(F)(F)F)C1` (centres undefined) yielded an inhibition of 7.79%.
`COc1ccc(-c2oc3ccccc3c(=O)c2OC(C)=O)cc1` gave an inhibition of 67.5%.
In the case of `O=C(O)COc1c(-c2ccco2)oc2ccccc2c1=O`, the inhibition is reported as -8.35%.
Molecule `CCC(C)NS(=O)(=O)c1ccc(NC(C)=O)cc1` (centres undefined) has an inhibition of -1.33%.
With `CC(C)OCC(O)CS(=O)Cc1ccccc1` (centres undefined) the inhibition was -8.07%.
Work on `CCC(=O)Nc1ccc2nc(C)n(CC(=O)Nc3ccccc3)c(=O)c2c1` yielded an inhibition of -7.72%.
Molecule `COc1ccc(C2c3ccc4ccccc4c3Oc3ncn(Cc4ccco4)c(=N)c32)cc1OC` (centres undefined) has an inhibition of 8.86%.
`N=c1c2c(ncn1Cc1ccco1)Oc1ccc3ccccc3c1C2c1ccccc1` (centres undefined) showed an inhibition of 20.9%.
For `Cc1cnc(C(=O)OCC(=O)Nc2ccc(Oc3ccccc3)cc2)cn1`, the inhibition was 38%.
With `Brc1ccc2[nH]c3c(N4CCc5ccccc5C4)ncnc3c2c1` the inhibition was 5.42%.
In the case of `Cc1ccc2c(c1)c1ncnc(N3CCC4(CC3)OCCO4)c1n2C`, the inhibition is reported as -2.11%.
In the case of `Fc1ccc2[nH]c3c(N4CCc5ccccc5C4)ncnc3c2c1`, the inhibition is reported as 4.31%.
For `Cc1ccc2c(c1)c1ncnc(N3CCN(c4ccccc4)CC3)c1n2C`, the inhibition was 0.76%.
Molecule `CCN(CC(=O)NCc1cccs1)C(=O)c1ccc(S(=O)(=O)N(C)C)cc1` has an inhibition of 2.21%.
`COc1cccc(NC(=O)CN2CCN(S(=O)(=O)c3ccc(F)cc3)CC2)c1` showed an inhibition of -7.83%.
`O=C1/C(=C\c2ccc(Cl)c(Cl)c2)N2CCC1CC2` showed an inhibition of 15.2%.
`Cc1ccc(NC(=O)CNc2ccc(OC(C)C)cc2)c(C)c1` gave an inhibition of 46.8%.
Work on `COc1ccc(Cl)cc1NC(=O)CNc1ccc(F)cc1C` yielded an inhibition of 6.38%.
With `CCOc1ccc(NC(=O)CNc2ccc(C)cc2Cl)cc1` the inhibition was -1.87%.
`CCOC(=O)Nc1ccc(C)cc1C` showed an inhibition of 0.47%.
With `COc1ccc(NCC(=O)Nc2ccc(Br)cc2F)c(OC)c1` the inhibition was 75.1%.
Work on `Cc1ccc(NC(=O)C(=O)NCCOc2ccc(Cl)cc2)c(C)c1` yielded an inhibition of 7.98%.
Work on `CCOc1ccc(OCCC(=O)Nc2ccc(F)cc2C)cc1` yielded an inhibition of -6.9%.
Molecule `Cc1ccc(NC(=O)CCC(=O)NNC(=O)COc2ccccc2)c(C)c1` has an inhibition of 2.24%.
With `C[C@@H]1CC[C@]2(O[C@@H](CCO)C[C@@H](O)[C@@H]2O)O1` the inhibition was -6.09%.
`Cc1nc2sc(C(c3cccc(F)c3)N3CCC(C)CC3)c(O)n2n1` (centres undefined) showed an inhibition of -7.23%.
Molecule `O=S(=O)(c1ccc(Cl)c(S(=O)(=O)N2CCCC2)c1)N1CCCC1` has an inhibition of -11.7%.
Work on `CC(=O)c1ccc(N2CCN(C(=O)C3(S(=O)(=O)c4ccc(Cl)cc4)CC3)CC2)cc1` yielded an inhibition of 1.33%.
With `Cc1cc(N2CCN(C)CC2)nc2ccc(NC(=S)N3CCCCC3)cc12` the inhibition was 30.4%.
Molecule `CN(C(=O)COc1ccc(S(=O)(=O)N2CCOCC2)cc1[N+](=O)[O-])C1CCS(=O)(=O)C1` (centres undefined) has an inhibition of -7.08%.
With `COc1ccc(NC(=O)c2cccnc2N2CCOCC2)cc1` the inhibition was 4.7%.
With `COc1ccccc1NC(=S)N(CCCN1CCOCC1)Cc1cccs1` the inhibition was -3.58%.
For `O=C(COC(=O)c1ccc([N+](=O)[O-])s1)NCc1ccccc1`, the inhibition was 17.7%.
In the case of `CCc1cccc2c(C(=O)COC(=O)c3ccccc3)c[nH]c12`, the inhibition is reported as 7.6%.
`Cc1[nH]c2ccccc2c1C(=O)COC(=O)c1ccc([N+](=O)[O-])s1` showed an inhibition of 99.3%.
With `CCc1cccc2c(C(=O)COC(=O)c3ccc(O)cc3)c[nH]c12` the inhibition was 2.75%.
In the case of `CCN(C(=O)CCCC(=O)N(CC)c1ccccc1)c1ccccc1`, the inhibition is reported as -1.06%.
`Cc1cc(C)nc(SCC(=O)Nc2ccc(S(=O)(=O)Nc3onc(C)c3C)cc2)n1` gave an inhibition of -9.62%.
Molecule `CC(C)(C)CN1CCNC(=O)C1CC(=O)N1CCN(c2ccccc2)CC1` (centres undefined) has an inhibition of -2.51%.
With `O=C(NCc1cccc(C(F)(F)F)c1)c1cc(Cl)ccc1Cl` the inhibition was 15%.
In the case of `CC1=Nc2ccccc2/C1=C\c1nc(-c2ccccc2)oc1O`, the inhibition is reported as 3.61%.
With `CC1=Nc2ccccc2/C1=C\c1nc(-c2ccc(F)cc2)oc1O` the inhibition was 54.8%.
Work on `O=C(O)CSCC(=O)NCc1ccccc1` yielded an inhibition of -2.1%.
Work on `CC(C)(C)CC(C)(C)NC(=O)CSCC(=O)Nc1ccc2ccccc2c1` yielded an inhibition of -8.35%.
Molecule `O=C(CSCc1ccc(C(=O)O)cc1)Nc1ccc2ccccc2c1` has an inhibition of 35.7%.
`CC(C)c1ccc(CNC(=O)CCc2ccccc2)cc1` gave an inhibition of 6.15%.
`CCN(CC)C(=N)/C(C#N)=N/Nc1ccccc1` gave an inhibition of -13.5%.
With `Cn1cccc1C(=O)NC(=O)COC(=O)CNC(=O)c1ccc(Cl)cc1Cl` the inhibition was -13%.
`O=C(Cn1nc(C(F)(F)F)c2c1CCCC2)Nc1ccc2c(c1)OCO2` showed an inhibition of -0.66%.
Molecule `CCOc1ccc(C2=NNC(c3cccnc3)=Nc3ccc(OC)cc32)cc1` has an inhibition of 1.63%.
With `N#CCCn1c(C(C#N)(CCC#N)CCC#N)nc2ccccc21` the inhibition was -2.99%.
In the case of `COc1ccc(S(=O)(=O)N=C2C=C(C)C(=O)C(C)=C2)cc1`, the inhibition is reported as -5.5%.
For `COc1ccc(C(=O)ON=C2C=C(C)C(=O)C(C)=C2)cc1`, the inhibition was -2.82%.
